This is a sample that favours compounds with a hit; in the whole collection about 1.6% have one here.
eIF4E 4G PPI – eIF4E–eIF4G protein interaction inhibitors, primary screen, biochemical, uHTS, TR-FRET, eIF4GI fragment | TR-FRET eIF4E-eIF4GI(517-606) binding, 2 h | 220,000 compounds, 0.37% hits | inhibition, % at 21.7 µM | Eukaryotic translation initiation factor 4E (Mus musculus) + Eukaryotic translation … | AID 782, 2007;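 active means inhibition above about 30%, limit read from the data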
PABP FP inh – PABP poly(A) RNA binding inhibitors, primary screen, biochemical, fluorescence polarization, uHTS; Polyadenylate-binding protein 1 (Homo sapiens), P11940; inhibition, % at 35 µM; 290,000 compounds, 1% hits; AID 2014, 2009;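 further: calls also rest on retests at 20 µM and on dose response follow-up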
eIF4H FP inh – human eIF4H binding inhibitors, primary screen, translation initiation inhibitor project, biochemical, uHTS, fluorescence polarization; eIF4H fluorescence polarization binding assay; inhibition, % at 35 µM; 290,000 compounds, 0.94% hits;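 further: calls also rest on retests at 20 µM and on dose response follow-up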
PERK inhibitor – block of dimerizer-induced PERK translation repression, primary screen, PERK inhibitor project, CHO PERK-DD cells, SEAP luminescence, HTS; CHO PERK-DD fusion, SEAP luminescence translation reporter; inhibition, % at 5.6 µM; 220,000 compounds, 0.17% hits; AID 1416, 2008;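 active means inhibition above the mean inhibition of all tested compounds plus 3 SD, set separately per screening campaign, cut at about 2.9% in these data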;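 further: PERK kinase domain activated by AP20187 dimerizer at 100 nM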
Target sequence (Q9NZJ5 whole entry, looked up, the tested form may be a part): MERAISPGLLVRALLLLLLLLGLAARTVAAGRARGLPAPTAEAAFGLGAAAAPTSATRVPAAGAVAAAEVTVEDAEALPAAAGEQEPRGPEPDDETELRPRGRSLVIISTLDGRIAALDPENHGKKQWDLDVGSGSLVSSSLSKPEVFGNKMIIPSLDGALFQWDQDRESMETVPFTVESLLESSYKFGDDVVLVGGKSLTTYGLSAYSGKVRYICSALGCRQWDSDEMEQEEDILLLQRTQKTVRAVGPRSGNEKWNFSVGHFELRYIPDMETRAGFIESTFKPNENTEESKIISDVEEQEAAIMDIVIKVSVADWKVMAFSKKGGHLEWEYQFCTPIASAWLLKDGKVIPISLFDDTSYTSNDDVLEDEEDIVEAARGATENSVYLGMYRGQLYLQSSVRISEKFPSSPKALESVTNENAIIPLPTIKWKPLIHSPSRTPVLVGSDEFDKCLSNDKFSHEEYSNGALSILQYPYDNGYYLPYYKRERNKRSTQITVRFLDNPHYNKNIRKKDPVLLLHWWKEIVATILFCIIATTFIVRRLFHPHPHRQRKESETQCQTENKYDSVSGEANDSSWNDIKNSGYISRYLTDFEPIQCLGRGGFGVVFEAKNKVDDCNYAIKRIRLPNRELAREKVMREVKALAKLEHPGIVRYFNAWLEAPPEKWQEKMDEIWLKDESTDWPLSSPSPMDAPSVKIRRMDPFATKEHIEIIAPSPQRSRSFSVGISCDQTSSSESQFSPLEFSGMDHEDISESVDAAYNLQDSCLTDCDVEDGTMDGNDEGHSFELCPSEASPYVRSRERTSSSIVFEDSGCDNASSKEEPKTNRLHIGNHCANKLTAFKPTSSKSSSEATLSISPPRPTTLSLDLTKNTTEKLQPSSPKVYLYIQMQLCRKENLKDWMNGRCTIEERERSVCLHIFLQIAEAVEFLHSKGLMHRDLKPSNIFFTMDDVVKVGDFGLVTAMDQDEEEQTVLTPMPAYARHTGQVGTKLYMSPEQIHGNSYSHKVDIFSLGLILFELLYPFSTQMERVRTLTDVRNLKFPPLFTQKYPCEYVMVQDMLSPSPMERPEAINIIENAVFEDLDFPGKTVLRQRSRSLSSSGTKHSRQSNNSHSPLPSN
PABP1 MLLE inh – inhibitors of PABP1 MLLE–PAM2 peptide binding, primary screen, biochemical, fluorescence polarization, FITC-PAM2, GST-MLLE. inhibition, % at 20 µM. 360,000 compounds, 0.36% hits. Polyadenylate-binding protein 1 (Homo sapiens), P11940. AID 588489, 2011; in the data active means inhibition above about 35%, passing the limit was not always enough
Each line names hits and unclear results; the compound was inactive in the other large screens; ! = not confirmed by another sample; [ ] = dose if it differs, or a comment. Unless noted, how the calls were made is not given here.

O=C(O)Cn1nc(-c2ccccc2)oc1=O	PERK inhibitor 3.0
O=C(NCCN1CCCCC1)Nc1ccc(F)cc1F	none (no result: eIF4E 4G PPI, PERK inhibitor)
Cc1oc(-c2cccc(F)c2)nc1CN(Cc1ccccc1)C[C@@H]1CCC(=O)N1	none
COc1cc(/C=C2\C(=O)N(c3ccccc3)N=C2C)ccc1Oc1ccc([N+](=O)[O-])cc1[N+](=O)[O-]	PABP FP inh 51.5, eIF4H FP inh active
C(=N\NC1=Nc2cccc3cccc1c23)/c1ccccc1	eIF4H FP inh inconclusive
COc1cc(/C=C2\CCc3c2nc2ccccc2c3C(=O)O)cc(OC)c1OC	PABP FP inh 66, eIF4H FP inh 87
COc1cccc2c(=O)c3c([nH]c12)OC(C)(C)C3	none (no result: eIF4E 4G PPI, PABP FP inh, eIF4H FP inh, PERK inhibitor)
O=C(O)C1CC(c2cccc(Br)c2)=NO1 (stereo not drawn)	none
CCNC(=O)COC(=O)c1cc(-c2ccc(OC)cc2)nc2ccccc12	none
N=c1c(C(=O)NCc2ccc(F)cc2)cc2c(=O)n3ccccc3nc2n1Cc1ccco1	none
O=c1c(-c2ccccc2)coc2c(CN3CCCC3)c(O)ccc12	eIF4E 4G PPI 76
Oc1ccccc1/C=C/c1noc(-c2ccccc2O)n1	PABP FP inh 52
COc1cc2c(cc1NC(=O)c1ccc(C)c([N+](=O)[O-])c1)oc1ccccc12	eIF4H FP inh active
C[C@H]1C(=O)N(C)CCN1C(=O)c1cccc(OC2CCN(CC(C)(C)C)CC2)c1	none (no result: eIF4E 4G PPI, PABP FP inh, eIF4H FP inh, PERK inhibitor)
CCC(SCC(=O)OC)C(=O)Nc1nnc(C(C)C)s1 (stereo not drawn)	PABP1 MLLE inh 39
C/C(=N/NC(=O)c1cc2ccccc2cc1O)C1C(=O)c2ccccc2C1=O	PABP FP inh 54.2
O=C(Nc1ccncc1)c1cc(-c2cccc(Br)c2)nc2ccccc12	none (no result: eIF4E 4G PPI, PABP FP inh, eIF4H FP inh, PERK inhibitor)
COc1cccc(C(=O)NC2CC(C)(C)NC(C)(C)C2)c1OC	none (no result: eIF4E 4G PPI, PERK inhibitor)
Cn1c(=O)c(NCCc2ccccc2)c2c3c(cccc31)C(=O)c1ccccc1-2	PABP FP inh 120, eIF4H FP inh 128
CCn1c(CSc2nnc(-c3cccnc3)n2-c2ccccc2C)nc2cc(C(=O)O)ccc21	none (no result: PABP1 MLLE inh)
COc1ccc(OCC(=O)Nc2nnc(S(=O)(=O)N3CCCCCC3)s2)cc1	none (no result: eIF4E 4G PPI, PERK inhibitor)
COc1cc(-c2[nH]ncc2CN2CCN(Cc3cccs3)CC2)cc(OC)c1OC	eIF4E 4G PPI 90
CC(=O)c1sc2nc(-c3ccco3)ccc2c1N	PABP FP inh 84, eIF4H FP inh 91
CC(=O)Nc1nonc1-c1ccccc1	PERK inhibitor 3.2
CCOC(=O)c1ncn2c1CN(C)C(=O)c1cc(F)ccc1-2	PERK inhibitor 3.1!
COc1cc2cc(CCCOC(=O)c3ccc(C(F)(F)F)cc3)oc(=O)c2cc1OC	none (no result: eIF4E 4G PPI, PABP FP inh, eIF4H FP inh, PERK inhibitor)
Cc1c(CCO)c(=O)n2c([nH]c3ccccc32)c1C#N	none (no result: eIF4E 4G PPI, PERK inhibitor)
Cn1c(N)c(C(=O)COC(=O)c2cc(-c3ccco3)nc3ccccc23)c(=O)n(C)c1=O	PABP FP inh 21, eIF4H FP inh inconclusive
CSc1ccc(C2NC(=O)c3c(sc4c3CCN(C)C4)N2)cc1 (stereo not drawn)	PABP FP inh 120.6, eIF4H FP inh 108.6
CC1=NN(c2ccc([N+](=O)[O-])cc2)C(=O)/C1=C\N(C)C	none
CCOC(=O)N1CCN(C(=O)COC(=O)c2ccc(Cl)nc2)CC1	none (no result: eIF4E 4G PPI, PABP FP inh, eIF4H FP inh, PERK inhibitor)
CNC(=O)/C=C1\NC(C)(C)Cc2ccccc21	none
C[n+]1ccc(C(=O)Nc2ccccc2Cl)cc1	PABP FP inh 82.7 (no result: eIF4E 4G PPI, PERK inhibitor)
CC(=O)Nc1nnc(SCc2cc(=O)c(OC(=O)c3ccccc3)co2)s1	none
CCCn1c(C)cc(C(=O)COc2ccc(C)nc2[N+](=O)[O-])c1C	PABP FP inh 8.6, eIF4H FP inh 69
O=C(COc1ccccc1)N1CCN(C(=O)Cc2ccccc2)CC1	none
O=C(NC12CC3CC(CC(C3)C1)C2)c1cnccn1	PABP1 MLLE inh 46
CCCCn1c(NC(=S)Nc2ccccc2)nc2ccccc21	PABP1 MLLE inh 39.6
Cc1cc(C)c2cc(C#N)c(NCCOC(=O)c3ccccc3C)nc2c1	PERK inhibitor 3.2
CC(C)n1c(SCC(=O)Nc2nncs2)nnc1-c1ccco1	PABP FP inh 41.1, eIF4H FP inh 72.4 (no result: eIF4E 4G PPI, PERK inhibitor, PABP1 MLLE inh)
CCCN1CCC(=NNC(=O)c2ccc(Br)o2)CC1	eIF4E 4G PPI 39
N#Cc1ccc(CSc2nnc(NC(=O)c3ccc4ncsc4c3)s2)cc1	eIF4E 4G PPI 75
COc1ccccc1C1CC(c2cccs2)=NN1C(=O)CCC(=O)O (stereo not drawn)	none (no result: eIF4E 4G PPI, PERK inhibitor)
CCCCN(C=O)c1c(CC)nc2ccc(C(=O)N3CCN(C(C)=O)CC3)cn12	none (no result: eIF4E 4G PPI, PABP FP inh, eIF4H FP inh, PERK inhibitor)
O=C(O)c1ccc(N2CCN(c3ccc(Cl)cc3)CC2)c([N+](=O)[O-])c1	none (no result: eIF4E 4G PPI, PERK inhibitor)
C=CCn1c(SCC(=O)NC2CCCC2)nc2scc(-c3ccco3)c2c1=O	PABP FP inh 26, eIF4H FP inh 71
O=C(O)c1cccc(-n2cccc2/C=C2/NC(=O)N(Cc3ccccc3F)C2=O)c1	PABP FP inh 29.9, eIF4H FP inh 93.9
Cc1ccccc1CO/N=C/c1[nH]ncc1Br	PERK inhibitor 3.5
COc1ccc2c3c(cccc13)C(=O)N(O)C2=O	PABP1 MLLE inh 40
O=C(NCc1cccc(C(F)(F)F)c1)C1CC(c2ccc(C(F)(F)F)cc2)=NO1 (stereo not drawn)	none (no result: PERK inhibitor)
Cc1cccc(C)c1NC(=O)CN(C)C(=O)c1cccc(S(=O)(=O)N2CCN(c3ccccc3)CC2)c1	PABP FP inh 42 (no result: eIF4E 4G PPI, PERK inhibitor)
CCN(CC)c1ccc(/C=N/NC(=O)c2cccc(S(=O)(=O)Nc3ccccc3OC)c2)c(O)c1	none
O=C(Nc1nccs1)c1ccc(Br)o1	none
CC(C)NS(=O)(=O)c1ccc(NC(=S)NC(=O)c2ccc(-c3ccccc3)cc2)cc1	PABP1 MLLE inh 41.2
Cn1cccc1CC(=O)NNC(=S)Nc1ccc(F)cc1	none
Clc1ccc(/C=N/Nc2ncnc3nc[nH]c23)cc1	eIF4E 4G PPI 66
CCOC(=O)c1ccc(NC(=S)N2CCCC2c2ccc(OC)c(OC)c2)cc1 (stereo not drawn)	none
CC1=C(C#N)C(=O)OC(C)(C)C1	PABP FP inh 116, eIF4H FP inh 122
Cc1ccc(NS(=O)(=O)c2cccc(C(=O)NCC(c3ccco3)N3CCCCC3)c2)cc1 (stereo not drawn)	none (no result: eIF4E 4G PPI, PERK inhibitor)
Cc1ccccc1/C=N/NC(=O)Cn1cnc([N+](=O)[O-])n1	none
CC(CNC(=O)CCc1nnc(CCC2CCCCC2)o1)c1ccccc1 (stereo not drawn)	none
CCOC(=O)c1ccc(N=c2sc(C(=O)OC)cc(=O)n2Cc2ccc3c(c2)OCO3)cc1	none
CCC(C)NC(=O)[C@H]1N2C(=O)c3c(ccc(OC)c3OC)C2SC1(C)C (stereo partly drawn)	PABP1 MLLE inh 43 (no result: eIF4E 4G PPI, PERK inhibitor)

Assay outcomes as filed in PubChem BioAssay.
